# Calls of active or inactive are those of the source. Rule for the calls: active = hit-call score of the fitted dose curve at least 0.9, where 1 is the maximum; inactive = score below 0.9.
# Assays:
# [1] = APR_HepG2_P-H2AX_72hr: Apredica 72-hour HepG2 Assay for H2AX Phosphorylation (AID 2282916); conditions: imaging, actives raise or lower the signal;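 note: phospho-histone H2A.x immunostain intensity per cell marking DNA damage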
# Method in brief: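 HepG2; cpd 0.39–200 uM ×10 conc, duplicates; 0.5% DMSO; 72 hr. Fix 3.7% formaldehyde 30 min RT, 0.5% Triton X-100 10 min. Anti-phospho-H2A.x 1:200 + Hoechst 2 ug/mL, 60 min RT; ArrayScan imaging.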
# [2] = APR_HepG2_MitoMembPot_72hr: Apredica 72-hour HepG2 Assay for Mitochondrial Membrane Potential (AID 2282917); conditions: imaging, actives raise or lower the signal
# Method in brief: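 HepG2 cells exposed 72 h to compounds at 0.39–200 uM (0.5% v/v DMSO, duplicates); MitoTracker Red CMXRos 250 nM loaded 30 min before 3.7% formaldehyde fixation, imaged by HCS fluorescence. Bidirectional fit versus DMSO.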
# [3] = APR_HepG2_MitoticArrest_72hr: Apredica 72-hour HepG2 Assay for Mitotic Arrest (AID 2282918); conditions: high-content imaging, actives raise or lower the signal
# Method in brief: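 HepG2 cells were exposed for 72 hr to compound at 0.39–200 uM (10 concentrations, duplicate) in 0.5% v/v DMSO, fixed in 3.7% formaldehyde, immunostained for phospho-histone H3 with Hoechst 33342 and imaged by high-content fluorescence; bidirectional fits versus DMSO.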
# [4] = APR_HepG2_MicrotubuleCSK_72hr: Apredica 72-hour HepG2 Assay for Microtubule CSK Stabilty (AID 2282919); conditions: HepG2 microtubule cytoskeleton, high-content imaging, actives raise or lower the signal
# Method in brief: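 HepG2 human liver cells were dosed for 72 h at ten concentrations from 0.39 to 200 uM in duplicate (0.5% v/v DMSO final). Fixed, permeabilized cells were immunostained for alpha-tubulin (Cy5) with a Hoechst counterstain and imaged at 20x.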
# [5] = APR_HepG2_P-H2AX_24hr: Apredica 24-hour HepG2 Assay for H2AX Phosphorylation (AID 2282920); conditions: high-content imaging, actives raise or lower the signal
# Method in brief: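 HepG2 human liver cells were exposed for 24 hr to compounds at 0.39–200 uM in duplicate, with 0.5% v/v DMSO final. Fixed cells were immunostained for phospho-histone H2A.x plus Hoechst 33342, imaged by HCS fluorescence, and fitted bidirectionally against DMSO.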
# [6] = APR_HepG2_StressKinase_72hr: Apredica 72-hour HepG2 Assay for Stress Kinase (AID 2282921); conditions: HepG2 stress kinase (phospho-c-Jun) imaging, actives raise or lower the signal
# Method in brief: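 Dose 0.39–200 uM (10 pts, duplicate), 0.5% DMSO; 72 h; fix 3.7% formaldehyde 30 min RT; Triton permeabilize; anti-phospho-c-Jun/Cy3 + Hoechst 60 min RT; image 20x; fit gain/loss vs DMSO.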
# [7] = APR_HepG2_StressKinase_24hr: Apredica 24-hour HepG2 Assay for Stress Kinase (AID 2282922); conditions: HepG2 stress kinase (phospho-c-Jun) imaging, actives raise or lower the signal
# Method in brief: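 HepG2 cells exposed 24 hr to compound at 0.39–200 uM (10 concentrations, duplicate), 0.5% v/v DMSO final. Fixed in 3.7% formaldehyde, permeabilized with Triton X-100, immunolabeled for phospho-c-Jun with Hoechst 33342; HCS fluorescence imaging, bidirectional fit versus DMSO.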
# [8] = APR_HepG2_MitoMass_72hr: Apredica 72-hour HepG2 Assay for Mitochondrial Mass (AID 2282924); conditions: high-content imaging, actives raise or lower the signal;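 note: MitoTracker Red CMXRos stain intensity per cell imaged as mitochondrial mass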
# Method in brief: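 HepG2 cells were exposed for 72 hr to compounds at 0.39–200 uM (ten concentrations, duplicate, 0.5% v/v DMSO final). Live cells were stained with 250 nM MitoTracker Red CMXRos for 30 min, then fixed in 3.7% formaldehyde and imaged by HCS fluorescence.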
# [9] = APR_HepG2_NuclearSize_72hr: Apredica 72-hour HepG2 Assay for Nuclear Size (AID 2282925); conditions: high-content imaging, actives raise or lower the signal
# Method in brief: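 HepG2 cells were exposed to compounds at ten concentrations from 0.39 to 200 uM (duplicate, 0.5% DMSO final) for 72 hr. After fixation in 3.7% formaldehyde, nuclei were stained with Hoechst 33342 (2 ug/mL) and imaged at 20x.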
# [10] = ATG_CRE_CIS: Attagene CIS-FACTORIAL HepG2 Assay for human cAMP Responsive Element (CRE) binding protein 3 (AID 2282926); conditions: HepG2 CRE cis-reporter, Attagene multiplexed mRNA; actives raise or lower the signal
# Method in brief: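 HepG2 cells transiently transfected with a multiplexed reporter library (CRE-driven unit among them) were dosed for 24 h. Reporter mRNA was quantified by RT-PCR, fluorescent labelling, HpaI digestion and capillary electrophoresis, with bidirectional fitting against DMSO baseline.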
# [11] = target: CCAAT/enhancer-binding protein beta (Homo sapiens) (UniProt P17676); assay: ATG_C_EBP_CIS: Attagene CIS-FACTORIAL HepG2 Assay for human CCAAT/Enhancer Binding Protein (C/EBP) beta (AID 2282927); conditions: HepG2 Attagene cis-factorial transcription factor reporter; actives raise or lower the signal
# Sequence of CCAAT/enhancer-binding protein beta (Homo sapiens) (P17676 whole entry, looked up): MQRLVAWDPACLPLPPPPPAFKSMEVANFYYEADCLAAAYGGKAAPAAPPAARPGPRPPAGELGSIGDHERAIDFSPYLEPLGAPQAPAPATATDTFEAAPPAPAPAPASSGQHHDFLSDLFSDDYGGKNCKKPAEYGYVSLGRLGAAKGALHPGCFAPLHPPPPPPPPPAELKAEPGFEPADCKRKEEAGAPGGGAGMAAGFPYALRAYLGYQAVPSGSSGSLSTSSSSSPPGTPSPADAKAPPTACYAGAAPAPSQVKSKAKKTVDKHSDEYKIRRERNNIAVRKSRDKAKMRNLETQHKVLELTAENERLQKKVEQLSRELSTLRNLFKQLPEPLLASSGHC
# Method in brief: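 Following a 24 h incubation with test chemical, transfected HepG2 cells yielded RNA whose reporter transcripts were quantified by RT-PCR and fluorescent capillary electrophoresis, with DMSO serving as baseline for bidirectional fitting.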
# [12] = ATG_CMV_CIS: Attagene CIS-FACTORIAL HepG2 Assay for human CMV (Internal Marker) (AID 2282928); conditions: HepG2 CMV promoter reporter, transcription factor profiling; actives raise or lower the signal;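 note: endpoint acts as a background internal control marker rather than a target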
# Method in brief: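 Cell system: HepG2, transiently transfected multiple reporter units under cis promoters. Exposure: 24 h. Detection: RT-PCR, FAM labeling, HpaI digestion, capillary electrophoresis. Analysis: bidirectional, DMSO baseline.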
# [13] = ATG_DR4_LXR_CIS: Attagene CIS-FACTORIAL HepG2 Assay for human Liver X Receptor (LXR), DR4 submotif (AID 2282929); conditions: HepG2 Attagene DR4 cis-reporter, mRNA transcription; actives raise or lower the signal
# Method in brief: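 Readout: reporter transcript fluorescence after RT-PCR and capillary electrophoresis, fitted bidirectionally against DMSO controls. Human HepG2 liver cells carried transiently transfected multiplexed reporter constructs; endogenous transcription factor activity measured 24 h post-dosing.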
# [14] = target: Aryl hydrocarbon receptor (Homo sapiens) (UniProt P35869); assay: ATG_Ahr_CIS: Attagene CIS-FACTORIAL HepG2 Assay for human Aryl Hydrocarbon Receptor (Ahr) (AID 2282930); conditions: HepG2 AhR cis-factorial reporter transcription; actives raise or lower the signal
# Sequence of Aryl hydrocarbon receptor (Homo sapiens) (P35869 whole entry, looked up): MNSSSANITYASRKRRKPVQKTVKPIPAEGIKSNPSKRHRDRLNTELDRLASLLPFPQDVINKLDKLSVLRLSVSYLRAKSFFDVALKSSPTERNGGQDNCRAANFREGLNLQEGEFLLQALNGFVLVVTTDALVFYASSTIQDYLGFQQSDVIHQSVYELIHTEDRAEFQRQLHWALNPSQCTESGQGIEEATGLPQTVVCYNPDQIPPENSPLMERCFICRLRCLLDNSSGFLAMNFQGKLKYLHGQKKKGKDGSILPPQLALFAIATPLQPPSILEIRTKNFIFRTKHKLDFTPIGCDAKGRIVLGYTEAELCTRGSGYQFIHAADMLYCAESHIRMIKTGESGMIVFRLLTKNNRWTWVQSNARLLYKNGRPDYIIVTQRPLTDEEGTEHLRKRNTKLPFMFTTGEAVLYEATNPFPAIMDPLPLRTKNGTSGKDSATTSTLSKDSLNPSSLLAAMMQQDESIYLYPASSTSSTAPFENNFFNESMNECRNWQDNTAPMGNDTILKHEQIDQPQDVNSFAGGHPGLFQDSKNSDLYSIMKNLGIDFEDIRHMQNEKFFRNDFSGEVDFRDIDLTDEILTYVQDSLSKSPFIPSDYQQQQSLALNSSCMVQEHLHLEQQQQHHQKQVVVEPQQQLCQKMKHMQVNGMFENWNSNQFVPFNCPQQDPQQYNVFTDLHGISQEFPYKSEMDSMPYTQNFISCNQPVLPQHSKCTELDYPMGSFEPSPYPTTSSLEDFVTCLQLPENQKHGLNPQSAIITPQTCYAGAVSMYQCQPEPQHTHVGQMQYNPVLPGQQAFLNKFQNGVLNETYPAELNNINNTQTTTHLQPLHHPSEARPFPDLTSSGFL
# Method in brief: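 Values derive from bidirectional fitting against DMSO negative control. Underlying signal: cis-element reporter mRNA in transiently transfected HepG2, harvested 24 h post-dose and measured by RT-PCR plus capillary electrophoresis.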
# [15] = ATG_AP_1_CIS: Attagene CIS-FACTORIAL HepG2 Assay for human Activator Protein 1 (AP-1) (AID 2282931); conditions: HepG2 Attagene cis-factorial AP-1 reporter mRNA; actives raise or lower the signal
# Method in brief: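 Reporter transcripts were measured 24 h after dosing by RT-PCR and capillary electrophoresis of fluorescent fragments. Cells: HepG2 carrying transfected cis-regulated reporter constructs reading endogenous factor activity. Gain or loss fitted against DMSO.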
# [16] = ATG_AP_2_CIS: Attagene CIS-FACTORIAL HepG2 Assay for human Activator Protein 2 (AP-2) (AID 2282932); conditions: HepG2 AP-2 cis-reporter, Attagene transcription factor profiling; actives raise or lower the signal
# Method in brief: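 Bidirectional curve fitting against DMSO was applied to reporter mRNA signals from HepG2 cells 24 h after dosing. Cis-promoter reporter units, transiently transfected, were read by RT-PCR plus capillary electrophoresis.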
# [17] = target: Transcription factor E2F1 (Homo sapiens) (UniProt Q01094); assay: ATG_E2F_CIS: Attagene CIS-FACTORIAL HepG2 Assay for human E2F Transcription Factor 1 (AID 2282935); conditions: HepG2 Attagene cis-reporter, E2F reporter RNA transcripts; actives raise or lower the signal
# Sequence of Transcription factor E2F1 (Homo sapiens) (Q01094 whole entry, looked up): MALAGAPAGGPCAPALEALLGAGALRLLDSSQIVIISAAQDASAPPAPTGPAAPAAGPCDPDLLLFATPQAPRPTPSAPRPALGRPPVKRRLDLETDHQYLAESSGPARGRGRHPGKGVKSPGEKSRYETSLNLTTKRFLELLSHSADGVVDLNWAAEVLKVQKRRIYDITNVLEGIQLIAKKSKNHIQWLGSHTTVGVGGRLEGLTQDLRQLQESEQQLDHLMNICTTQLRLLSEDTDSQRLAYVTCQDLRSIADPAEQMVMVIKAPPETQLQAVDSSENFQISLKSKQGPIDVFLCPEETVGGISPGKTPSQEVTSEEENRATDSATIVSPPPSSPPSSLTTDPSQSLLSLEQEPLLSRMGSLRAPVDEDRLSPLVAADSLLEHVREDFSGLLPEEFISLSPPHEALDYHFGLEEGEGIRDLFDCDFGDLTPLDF
# Method in brief: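 Multiplexed cis-reporter assay: HepG2, transient transfection, 24 h dosing, mRNA quantitation by labeled RT-PCR and CE.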
# [18] = target: Retinoic acid receptor alpha (Homo sapiens) (UniProt P10276); assay: ATG_DR5_RAR_CIS: Attagene CIS-FACTORIAL HepG2 Assay for human Retinoic Acid Receptor Alpha (RARE), DR5 submotif (AID 2282934); conditions: HepG2 Attagene cis-factorial RARE DR5 reporter, mRNA; actives raise or lower the signal;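 for AC50: reporter responds to endogenous RAR alpha beta and gamma in HepG2 not RARA alone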
# Sequence of Retinoic acid receptor alpha (Homo sapiens) (P10276 whole entry, looked up): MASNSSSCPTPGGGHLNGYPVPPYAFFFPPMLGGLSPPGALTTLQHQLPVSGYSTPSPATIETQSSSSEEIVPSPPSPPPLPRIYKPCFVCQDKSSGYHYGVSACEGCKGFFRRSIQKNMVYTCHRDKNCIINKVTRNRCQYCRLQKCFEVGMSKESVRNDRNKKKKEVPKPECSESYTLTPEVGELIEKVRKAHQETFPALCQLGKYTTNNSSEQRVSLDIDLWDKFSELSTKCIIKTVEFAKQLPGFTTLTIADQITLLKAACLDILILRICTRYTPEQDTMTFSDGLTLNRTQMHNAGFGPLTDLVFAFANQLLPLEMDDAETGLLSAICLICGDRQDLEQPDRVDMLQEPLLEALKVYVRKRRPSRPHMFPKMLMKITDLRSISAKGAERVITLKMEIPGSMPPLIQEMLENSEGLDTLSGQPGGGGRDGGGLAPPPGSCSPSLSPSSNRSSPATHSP
# Method in brief: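 Endpoint fitted in both directions relative to DMSO as negative control. It reflects DR5 cis-element reporter mRNA induction in transiently transfected HepG2 cells, measured 24 h after dosing through RT-PCR and fluorescent capillary electrophoresis.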
# [19] = APR_HepG2_p53Act_72hr: Apredica 72-hour HepG2 Assay for p53 Activation (AID 2282923); conditions: high-content imaging, actives raise or lower the signal;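 note: average cellular p53 protein immunofluorescence intensity in HepG2 cells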
# Method in brief: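 10-pt conc. 0.39–200 uM, duplicate, 0.5% DMSO; 72 hr exposure; 3.7% formaldehyde fix, 0.5% Triton perm; sheep anti-p53/Cy5 + Hoechst; ArrayScan 20x, 6 images/well; gain/loss fit vs DMSO.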
# [20] = ATG_BRE_CIS: Attagene CIS-FACTORIAL HepG2 Assay for human Bone Morphogenetic Protein (BMP) Response Element (BRE) (AID 2282933); conditions: HepG2 BMP response element reporter, Attagene transcription factor profiling; actives raise or lower the signal
# Method in brief: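 Endogenous transcription factor activity read in transiently transfected HepG2 cells after 24 h chemical exposure. Bidirectional curve fitting against DMSO; readout is reporter transcript level by RT-PCR with capillary electrophoresis of labelled products.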
smiles,measurement,setting,value
CNC(=O)/C=C(\C)OP(=O)(OC)OC,outcome,[1],inactive
same,outcome,[2],inactive
same,outcome,[3],inactive
same,outcome,[4],inactive
same,outcome,[5],inactive
same,outcome,[6],inactive
same,outcome,[7],inactive
same,outcome,[8],inactive
same,outcome,[9],inactive
same,outcome,[10],inactive
same,outcome,[11],inactive
same,outcome,[12],inactive
same,outcome,[13],inactive
same,outcome,[14],inactive
same,outcome,[15],inactive
same,outcome,[16],inactive
same,outcome,[17],inactive
N#CN,outcome,[1],inactive
same,outcome,[2],inactive
same,outcome,[3],inactive
same,outcome,[4],inactive
same,outcome,[5],inactive
same,outcome,[6],inactive
same,outcome,[7],inactive
same,outcome,[8],inactive
same,outcome,[9],inactive
same,outcome,[10],inactive
same,outcome,[11],inactive
same,outcome,[12],inactive
same,outcome,[13],inactive
same,outcome,[14],inactive
same,outcome,[15],inactive
same,outcome,[16],inactive
same,outcome,[18],inactive
same,outcome,[17],inactive
CNC(=O)Oc1ccccc1OC(C)C,outcome,[1],inactive
same,outcome,[2],inactive
same,outcome,[3],inactive
same,outcome,[4],inactive
same,outcome,[5],inactive
same,outcome,[6],inactive
same,outcome,[7],inactive
same,outcome,[19],inactive
same,outcome,[8],inactive
same,outcome,[9],inactive
same,outcome,[10],inactive
same,outcome,[11],inactive
same,outcome,[12],inactive
same,outcome,[13],inactive
same,outcome,[14],inactive
same,outcome,[15],inactive
same,outcome,[16],inactive
same,outcome,[18],inactive
same,outcome,[17],inactive
CCN(CC)C(=O)SCc1ccc(Cl)cc1,outcome,[1],inactive
same,outcome,[2],inactive
same,outcome,[3],inactive
same,outcome,[4],inactive
same,outcome,[5],inactive
same,outcome,[6],inactive
same,outcome,[7],inactive
same,outcome,[19],inactive
same,outcome,[8],inactive
same,outcome,[9],inactive
same,outcome,[10],inactive
same,AC50,[11],8.69 µM (active)
same,outcome,[12],inactive
same,outcome,[13],inactive
same,outcome,[14],inactive
same,outcome,[15],inactive
same,outcome,[16],inactive
same,outcome,[18],inactive
same,outcome,[17],inactive
O=C(NC(=O)c1c(F)cccc1F)Nc1ccc(OC(F)(F)C(F)OC(F)(F)F)c(Cl)c1 (centres undefined),outcome,[1],inactive
same,outcome,[2],inactive
same,outcome,[3],inactive
same,outcome,[4],inactive
same,outcome,[5],inactive
same,outcome,[6],inactive
same,outcome,[7],inactive
same,outcome,[8],inactive
same,outcome,[9],inactive
same,outcome,[10],inactive
same,outcome,[11],inactive
same,outcome,[12],inactive
same,outcome,[13],inactive
same,outcome,[14],inactive
same,outcome,[15],inactive
same,outcome,[16],inactive
same,AC50,[20],14.2 µM (active)
same,outcome,[17],inactive
CNC(=O)CSP(=S)(OC)OC,outcome,[1],inactive
same,outcome,[2],inactive
same,outcome,[3],inactive
same,outcome,[4],inactive
same,outcome,[5],inactive
same,outcome,[6],inactive
same,outcome,[7],inactive
same,outcome,[8],inactive
same,outcome,[9],inactive
same,outcome,[10],inactive
same,outcome,[11],inactive
same,outcome,[12],inactive
same,outcome,[13],inactive
same,outcome,[14],inactive
same,outcome,[15],inactive
same,outcome,[16],inactive
same,outcome,[20],inactive
same,outcome,[17],inactive
CCOC1Oc2ccc(OS(C)(=O)=O)cc2C1(C)C (centres undefined),outcome,[1],inactive
same,outcome,[2],inactive
same,outcome,[3],inactive
same,outcome,[4],inactive
same,outcome,[5],inactive
same,outcome,[6],inactive
same,outcome,[7],inactive
same,outcome,[8],inactive
same,outcome,[9],inactive
same,AC50,[10],24 µM (active)
same,AC50,[11],14.5 µM (active)
same,outcome,[12],inactive
same,outcome,[13],inactive
same,outcome,[14],inactive
same,outcome,[15],inactive
same,outcome,[16],inactive
same,AC50,[20],61.4 µM (active)
same,AC50,[18],12.5 µM (active)
same,outcome,[17],inactive
Cc1[nH]c(=O)n(C(C)(C)C)c(=O)c1Cl,outcome,[1],inactive
same,outcome,[2],inactive
same,outcome,[3],inactive
same,outcome,[4],inactive
same,outcome,[5],inactive
same,outcome,[6],inactive
same,outcome,[7],inactive
same,outcome,[8],inactive
same,outcome,[9],inactive
same,AC50,[10],30.3 µM (active)
same,AC50,[11],31.3 µM (active)
same,outcome,[12],inactive
same,outcome,[13],inactive
same,outcome,[14],inactive
same,outcome,[15],inactive
same,outcome,[16],inactive
same,AC50,[20],50.5 µM (active)
same,outcome,[18],inactive
same,outcome,[17],inactive
O=C(O)COc1ccc(Cl)cc1Cl,outcome,[1],inactive
same,outcome,[2],inactive
same,outcome,[3],inactive
same,outcome,[4],inactive
same,outcome,[5],inactive
same,outcome,[6],inactive
same,outcome,[7],inactive
same,outcome,[19],inactive
same,outcome,[8],inactive
same,outcome,[9],inactive
same,outcome,[10],inactive
same,outcome,[11],inactive
same,outcome,[12],inactive
same,outcome,[13],inactive
same,outcome,[15],inactive
same,outcome,[16],inactive
same,outcome,[17],inactive
